Compounds without any hit were thinned out: in the full panel of roughly 83,000, 20% have a hit.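 Cells were grown in 96-well plates and exposed to the test compound at a single concentration for 48 hours; results are reported as percent growth, with values below 10 considered active.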 Unmarked numbers belong to inactive results. Active and inactive are the calls of the source.
How the values were obtained:
Assay in all cases: NCI-60 one-dose screen, 48 h (100 = growth as untreated, 0 = no growth, -100 = all killed)
Settings in all cases: 10 µM
[1] = test system: NCI-H23 lung
[2] = test system: NCI-H226 lung
[3] = test system: NCI-H322M lung
[4] = test system: HOP-62 NSCLC
[5] = test system: NCI-H460 lung
[6] = test system: HOP-92 NSCLC
[7] = test system: NCI-H522 lung
[8] = test system: A549/ATCC NSCLC
[9] = test system: 786-0 renal
[10] = test system: COLO 205 colon

O=C(O)CCCCCCCCCCN1C(=O)/C(=C/c2cnc(-c3ccc(Cl)cc3)s2)SC1=S
growth [1]: 11.8% | growth [2]: 34.8% | growth [3]: 5.41% (active) | growth [4]: 36.3% | growth [5]: 4.44% (active) | growth [6]: -40.9% (active) | growth [7]: -16% (active) | growth [8]: -19.6% (active) | growth [9]: 28.1% | growth [10]: 139%

CN(C)c1ccc(/C=C/c2nc3ccccc3c(=O)n2CC(=O)Nc2ccc(Cl)cc2)cc1
growth [1]: 67.2% | growth [2]: 2.45% (active) | growth [3]: 61.7% | growth [4]: 25.4% | growth [5]: 44.6% | growth [6]: -13.6% (active) | growth [7]: 77.9% | growth [8]: 43.8% | growth [9]: 27.8% | growth [10]: 57.3%

COc1ccc(C(=O)/C=C/c2ccc(Cl)c(C(F)(F)F)c2)cc1S(N)(=O)=O
growth [1]: -86.5% (active) | growth [2]: -95.3% (active) | growth [3]: -100% (active) | growth [4]: -84% (active) | growth [5]: -79.2% (active) | growth [6]: -68.8% (active) | growth [7]: -83.2% (active) | growth [8]: -78.1% (active) | growth [9]: -85.6% (active) | growth [10]: -71.5% (active)

Cc1ccc([N+](=O)[O-])c(C(=O)Nc2ccc(-c3ccc4c(c3)NC(=O)/C4=C\c3ccc[nH]3)cc2)c1
growth [1]: 21% | growth [2]: 52% | growth [3]: 48.9% | growth [4]: 86% | growth [5]: 0.658% (active) | growth [6]: 109% | growth [7]: 39.5% | growth [8]: 47% | growth [9]: 61.6% | growth [10]: 8.99% (active)

CCCn1c(=O)c2[nH]c(-c3ccc(OCc4nc5ccc(C)cc5[nH]4)cc3)nc2n(CCC)c1=O
growth [1]: 25.3% | growth [2]: -55% (active) | growth [3]: 40.3% | growth [4]: -17.3% (active) | growth [5]: 13% | growth [6]: -43.2% (active) | growth [7]: 36.7% | growth [8]: 62.7% | growth [9]: -75.2% (active) | growth [10]: 91.3%

Cc1ccc(-c2nc(Nc3ccc(C)c(S(N)(=O)=O)c3)c3ccccc3n2)cc1
growth [1]: 79% | growth [2]: 84.1% | growth [3]: 79.7% | growth [4]: 96.3% | growth [5]: 11.9% | growth [6]: 104% | growth [7]: 112% | growth [8]: 43.4% | growth [9]: 33.7% | growth [10]: 90.5%

O=C(CSc1nnc(-c2c[nH]c3ccccc23)n1-c1ccccc1)Nc1ccc(C(=O)/C=C/c2ccc(Cl)cc2)cc1
growth [1]: 61.5% | growth [2]: 74.8% | growth [3]: 89% | growth [4]: 85.8% | growth [5]: 88.2% | growth [6]: 87.3% | growth [7]: 76.8% | growth [8]: 79.3% | growth [9]: 93.6% | growth [10]: 89.7%

O=C(Cc1ccc2c(c1)CN(C1CCC(=O)NC1=O)C2=O)NCc1cccc2ccccc12 (stereo not given)
growth [1]: 12.7% | growth [2]: 1.96% (active) | growth [3]: -4.15% (active) | growth [4]: -23.1% (active) | growth [5]: 45.7% | growth [6]: -28.3% (active) | growth [7]: -21.4% (active) | growth [8]: 7.72% (active) | growth [9]: -23.6% (active) | growth [10]: -35.7% (active)

Cc1nc(Nc2nc(C)c3ccc(OCCN4CCOCC4)cc3n2)[nH]c(=O)c1C
growth [1]: -66.6% (active) | growth [2]: -47.2% (active) | growth [3]: -10.8% (active) | growth [4]: -34.5% (active) | growth [5]: 2.14% (active) | growth [6]: 3.9% (active) | growth [7]: -52.3% (active) | growth [8]: 6.61% (active) | growth [9]: -25.1% (active) | growth [10]: 0.287% (active)

COc1ccc(C(=O)CSc2nnc(-c3c[nH]c4ccccc34)n2-c2ccccc2)cc1
growth [1]: 56.5% | growth [2]: 0.0587% (active) | growth [3]: 58.3% | growth [4]: 8.82% (active) | growth [5]: 65.5% | growth [6]: 7.9% (active) | growth [7]: 45.7% | growth [8]: 74% | growth [9]: 45.2% | growth [10]: 84.8%

CC(C)C(=O)Nc1ccc(C(=O)NC(=S)Nc2ccc(C(=O)O)cc2)cc1
growth [1]: 101% | growth [2]: 95.6% | growth [3]: 105% | growth [4]: 102% | growth [5]: 102% | growth [6]: 108% | growth [7]: 90.6% | growth [8]: 110% | growth [9]: 102% | growth [10]: 105%

Cc1nn(-c2ccccc2)c2ncn(CC(=O)N/N=C/c3c[nH]c4ccccc34)c(=O)c12
growth [1]: 95.4% | growth [2]: 93.1% | growth [3]: 93.5% | growth [4]: 95.6% | growth [5]: 92.9% | growth [6]: 80.5% | growth [7]: 89% | growth [8]: 85.4% | growth [9]: 88% | growth [10]: 109%

COc1ccccc1[C@H]1C(C(=O)c2ccc(O)cc2)C2(N[C@@H]1c1ccccc1)C(=O)Nc1ccc(Br)cc12 (stereo not given in full)
growth [1]: 33.8% | growth [2]: 48.1% | growth [3]: 55.3% | growth [4]: 51.3% | growth [5]: 20.2% | growth [6]: 51.8% | growth [7]: -7.87% (active) | growth [8]: 32.6% | growth [9]: 26.9% | growth [10]: -5.4% (active)

CCCCSc1nc(Nc2ccc(/C(C)=N/NC(N)=S)cc2)c(C#N)c(-c2ccc(F)cc2)n1
growth [1]: 21% | growth [2]: 20.7% | growth [3]: 53.8% | growth [4]: 22.7% | growth [5]: 18.4% | growth [6]: -18.5% (active) | growth [7]: 43.9% | growth [8]: 8.95% (active) | growth [9]: -20.5% (active) | growth [10]: 47.1%

O=C(NCCCCCCCCCC[P+](c1ccccc1)(c1ccccc1)c1ccccc1)c1ccc(-n2nc(-c3ccccc3O)nc2-c2ccccc2O)cc1
growth [1]: -66.8% (active) | growth [2]: -58.9% (active) | growth [3]: -91.1% (active) | growth [4]: -64.1% (active) | growth [5]: 8.35% (active) | growth [6]: -74.9% (active) | growth [7]: -78.3% (active) | growth [8]: -51.9% (active) | growth [9]: -64% (active) | growth [10]: -83.1% (active)

CCOC(=O)CNC(=O)CN(Cc1ccccc1)C(=O)[C@@]1(C)CCC[C@]2(C)[C@H]3CC4C(C(C)C)=C[C@]3(CC[C@H]21)[C@@H]1C(=O)CCC(=O)[C@H]41
growth [1]: 48.9% | growth [2]: 49.3% | growth [3]: 86.5% | growth [4]: 92.3% | growth [5]: 65% | growth [6]: 80.5% | growth [7]: 36.7% | growth [8]: 65% | growth [9]: 78.1% | growth [10]: 79.4%

O=c1[nH]c2ccccc2cc1CSc1ccc(Nc2nccc(-c3ccc4ccccc4c3)n2)cc1
growth [1]: 18.1% | growth [2]: 19% | growth [3]: 70.1% | growth [4]: 74.7% | growth [5]: 24.3% | growth [6]: -3.82% (active) | growth [7]: 71.5% | growth [8]: 22.4% | growth [9]: 51.7% | growth [10]: 25.3%

CNC(=O)c1cccc(N2CCc3c2ccc(NC(=O)Nc2ccc(N4CCN(C)CC4)c(C(F)(F)F)c2)c3F)c1
growth [1]: -85.6% (active) | growth [2]: 104% | growth [3]: -92% (active) | growth [4]: -80% (active) | growth [5]: -81% (active) | growth [6]: -83% (active) | growth [7]: -91.7% (active) | growth [8]: -86% (active) | growth [9]: -95.6% (active) | growth [10]: 92.7%

Cc1cc(C)cc(Oc2cccc(-c3c(C)nnn3C3CCN(CCN(C)C)CC3)n2)c1
growth [1]: 34.5% | growth [2]: 5.11% (active) | growth [3]: 40% | growth [4]: 42.5% | growth [5]: 51.1% | growth [6]: -9.61% (active) | growth [7]: -15.7% (active) | growth [8]: 30.3% | growth [9]: 22.3% | growth [10]: -74% (active)

CC(C)c1ccc(C(=O)Nc2sc3c(c2C(N)=O)CCC(=O)C3=O)cc1
growth [1]: 81.3% | growth [2]: 86.6% | growth [3]: 104% | growth [4]: 102% | growth [5]: 97.5% | growth [6]: 127% | growth [7]: 84% | growth [8]: 99.4% | growth [9]: 113% | growth [10]: 104%

CCCn1c(=O)c2[nH]c(-c3ccc(OCc4nc5ccc(F)cc5[nH]4)cc3)nc2n(CCC)c1=O
growth [1]: 26.3% | growth [2]: -36.1% (active) | growth [3]: 23.8% | growth [4]: -19.4% (active) | growth [5]: -50.8% (active) | growth [6]: -27.5% (active) | growth [7]: 24.3% | growth [8]: 36% | growth [9]: -87.2% (active) | growth [10]: 25.5%

CC(=O)OC[C@@]1(C)C2CC[C@]3(C)C(CC=C4C5CC(C)(C)CC[C@]5(C(=O)Nc5ccccc5)CC[C@]43C)[C@@]2(C)C[C@@H](OC(C)=O)[C@@H]1OC(C)=O (stereo not given in full)
growth [1]: 40.2% | growth [2]: 40.6% | growth [3]: 61.1% | growth [4]: 32.8% | growth [5]: 32% | growth [6]: 40.1% | growth [7]: 42% | growth [8]: 39.6% | growth [9]: 45.7% | growth [10]: 45.5%

CNC(=O)c1cc(-c2ccc(NC(=O)Nc3ccc(C)cc3)cc2)nc2cccnc12
growth [1]: 101% | growth [2]: 61.4% | growth [3]: 96.6% | growth [4]: 90.6% | growth [5]: 105% | growth [6]: 64.6% | growth [7]: 87.5% | growth [8]: 98.1% | growth [9]: 104% | growth [10]: 115%

O=C1Nc2ccc(F)cc2/C1=C/c1cccc(OCc2ccccc2)c1
growth [1]: 24.8% | growth [2]: 35.3% | growth [3]: 47.6% | growth [4]: 48.4% | growth [5]: 7.06% (active) | growth [6]: 18.8% | growth [7]: 5.02% (active) | growth [8]: 41.8% | growth [9]: 33.7% | growth [10]: 34.1%

CCC(C)S(=O)(=O)c1oc(-c2ccc(C)cc2)nc1S(=O)(=O)c1ccccc1 (stereo not given)
growth [1]: -86.8% (active) | growth [2]: -10.3% (active) | growth [3]: 65.1% | growth [4]: 28.7% | growth [5]: -13.9% (active) | growth [6]: -74.6% (active) | growth [7]: -98.7% (active) | growth [8]: 35.9% | growth [9]: -48.8% (active) | growth [10]: -85.5% (active)

Cc1cc(C)nc(NS(=O)(=O)c2ccc(N/C(N)=N/c3nccc(-c4cccs4)n3)cc2)n1
growth [1]: 90% | growth [2]: 77.8% | growth [3]: 95.6% | growth [4]: 83% | growth [5]: 99.2% | growth [6]: 107% | growth [7]: 90.5% | growth [8]: 99.7% | growth [9]: 111% | growth [10]: 105%
